Bioassay records: PubChem, National Center for Advancing Translational Sciences (NCATS)
In the library only some 15% were active in any assay of this set; here they are far more common.
TDP1 cell noCPT – qHTS for Inhibitors of human tyrosyl-DNA phosphodiesterase 1 (TDP1): qHTS in cells in absence of CPT. Potency, µM (series often up to 46.2 µM), without a hit: at the highest dose activity change, negative = growth inhibition, hits mostly inhibitors. DT40 Tdp1-/- hTDP1 cells, no CPT, ATP luminescence, 48 h. hit rate 15% among 420,000; note: nearly all actives have a fitted effect of over 55% in size
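Readout: luminescence from CellTiter-Glo after 30 min in the dark at RT. Cells: DT40 Tdp1-/- with stable hTDP1, 400/well. Exposure: compounds alone, ≥48 hr, 37 °C.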
Gal4-VP16 FLuc – counter-screen for ROR gamma inhibitors: Gal4-VP16 reporter. Drosophila S2 Gal4-VP16 UAS-luciferase, luminescence, 20 h. Potency, µM (doses to about 53.6 µM), for the others: top-dose activity, negative = inhibition, most hits filed as inhibitors. hit rate 3.5% among 310,000. AID 2546;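 note: Gal4-VP16 expression switched on by copper sulfate through the metallothionein promoter; nearly all actives have a fitted effect of over 50% in size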
ELG1 repair inh – inhibitors of ELG1-dependent DNA repair in HEK293T cells | HEK293T ELG1-luciferase reporter, luminescence, 16 h; DNA damage induced by 5-fluorouridine | Potency, µM (titrated, usually from 46.1 µM), inactives show top-dose activity change, negative = inhibition, most hits filed as inhibitors | hit rate 2.3% among 330,000 | AID 504467; note: nearly all actives have a fitted effect of over 55% in size
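Step one: seed 2,000 cells per well. Step two: pin-transfer compound or DMSO alongside 5-fluorouridine. Step three: incubate 16 hr, 37 °C, 5% CO2. Step four: add ONE-Glo, wait 30 min, read luminescence.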
DT40 TDP1 CPT – DT40-hTDP1 cell growth loss with CPT; chicken DT40 Tdp1-/-;hTDP1 cells + 20 nM CPT, ATP luminescence, 48 h; Potency, µM (series often up to 46.2 µM), without a hit: at the highest dose activity change, negative = growth inhibition, actives largely listed as inhibitors; hit rate 12% among 420,000; note: nearly all actives have a fitted effect of over 55% in size
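Cell growth measured by CellTiter-Glo luminescence after a minimum 48 h, 37 C compound exposure with 20 nM CPT in Tdp1-knockout DT40 cells stably expressing hTDP1, seeded 400/well; qHTS titration format.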
RORgamma inh – inhibitors of mouse ROR gamma transcriptional activity. P51450. Drosophila S2 Gal4-RORgamma UAS-luciferase reporter, 20 h. Potency, µM (highest dose often 53.6 µM), for inactives: top-dose activity change, negative = inhibition, hits mostly inhibitors. hit rate 5.4% among 310,000; note: nearly all actives have a fitted effect of over 60% in size
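In this cell-based reporter format, copper sulfate (700 uM final) drives Gal4–ROR gamma fusion expression from a metallothionein promoter in Drosophila Schneider cells; compounds preincubated 1 hr, reporter read after 20 hr at ambient temperature.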
12-LOX inh – blocks human arachidonate 12S-lipoxygenase; P18054; purified 12hLO, xylenol orange hydroperoxide absorbance; Potency, µM (doses to about 108 µM), without a hit: at the highest dose activity change, negative = inhibition, usual class: inhibitors; hit rate 1.1% among 580,000; AID 1671190
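Purified human 12hLO at 150 nM in 25 mM Hepes, 0.01% Triton X-100, pH 7.0, preincubated 15 min at room temperature with compound. Reaction started with 40 uM arachidonic acid, 30 min at room temperature. Hydroperoxide measured by Fe-xylenol orange, 573/405 nm absorbance ratio.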
* = called active by the depositor; ? = inconclusive; nt = no result given; [ ] = remark or other dose. Calls come from the whole dose curve; as a rule, active = well fitted curve in the direction sought with a large enough effect; inconclusive = small, poorly fitted or top-dose-only effect, or another doubt; inactive = no such curve, though single readings can be large; an effect the other way counts as inactive or inconclusive. % is set by controls: 0 for no effect and ±100 for the full control effect; potency is the fitted concentration of half-maximal effect.

SMILES	TDP1 cell noCPT	Gal4-VP16 FLuc	ELG1 repair inh	DT40 TDP1 CPT	RORgamma inh	12-LOX inh
CC(/C=C/c1ccccc1)=N\NC(=O)c1ccc(Br)cc1	?	0.89µM*	?	?	0.5µM*	1%
Cc1ccc(Nc2ccc(S(N)(=O)=O)cc2[N+](=O)[O-])cc1	nt	nt	nt	nt	nt	-51%
Cc1[nH]c2ccccc2c1NC(=O)CN1CCN(c2cccc(C(F)(F)F)c2)CC1	?	-7%	nt	?	?	364%
Cc1cc(C(=O)NC2CCN(Cc3ccccc3)CC2)c2ccccc2n1	nt	nt	nt	nt	nt	21%
Cc1ccc(-c2nc(Nc3cccc(C)c3)sc2CC(=O)O)cc1	-6%	-8%	?	-18%	11µM*	?
OC[C@@H]1CN(Cc2ccc(Cl)cc2)C[C@H](n2cnc3c(NC4CCCC4)ncnc32)O1	?	nt	nt	21µM*	nt	-20%
O=C(Cn1nnc(-c2cccc(C(F)(F)F)c2)n1)c1cccc(Br)c1	nt	nt	nt	nt	nt	0%
N#CC1(C(=O)NCc2cccc(NC(=O)C3CCCC3)c2)CCCC1	nt	nt	nt	nt	nt	24%
Cc1cccc(N2CCN(C(=O)c3ccc4c(c3)OCCO4)CC2C)c1 (stereo not drawn)	-2%	-18%	10%	30%	30%	68%
CCc1nnc(N2C(=N)SCC2=O)s1	?	13µM*	9%	8%	1.4µM*	?
CC(C)c1cc(C(=O)Nc2cccc(C(F)(F)F)c2)nn1C1CCS(=O)(=O)C1 (stereo not drawn)	nt	nt	nt	nt	nt	-16%
COCCCNC(=O)Cc1c(C)c2cc3c(cc2oc1=O)OC(C)(C)CC3	26µM*	-14%	-9%	26µM*	34%	-1%
COc1cccc(C(Nc2ccccc2)c2ccc3ccc(C)nc3c2O)c1 (stereo not drawn)	5.2µM*	nt	nt	5.8µM*	nt	-21%
C[C@H](NC(=O)c1[nH]cnc1C(=O)Nc1ccccc1F)c1ccccc1	16µM*	nt	nt	?	nt	16%
Cc1ccc(N2CCN(C(=O)C[C@H]3NC(=O)c4ccccc4NC3=O)CC2)c(C)c1	nt	nt	nt	nt	nt	18%
O=C(NCc1cccs1)c1nc2c(nnn2Cc2ccccc2Cl)c(=O)[nH]1	2.6µM*	2.8µM*	16µM*	4.1µM*	10µM*	-3%
O=C(N/N=C/c1ccc(-c2ccccc2[N+](=O)[O-])o1)[C@H]1C[C@@H]1c1ccccc1	?	11µM*	?	16µM*	?	17%
CC(C)Cn1cnc2c1c(=O)n(Cc1ccccc1C#N)c(=O)n2Cc1ccccc1	nt	nt	nt	nt	nt	-24%
CC(C)n1cc(CN2CCC(C3CCN(S(C)(=O)=O)CC3)C2)cn1 (stereo not drawn)	nt	nt	nt	nt	nt	78%
CCCC1=NN(C(=O)Cc2ccc(OC)cc2)C(O)(C(F)(F)F)C1 (stereo not drawn)	?	?	5%	?	13µM*	1%
CCOC(=O)[C@]12CCC=C1N(Cc1ccc3c(c1)OCO3)C(=O)[C@H](CC(=O)NCC13CC4CC(CC(C4)C1)C3)C2	23µM*	nt	nt	?	nt	-7%
COc1ccc(/C=C2\Sc3ccc(C(=O)NCc4cccnc4)cc3N(C)C2=O)cc1OC	16µM*	-12%[10 µM]	18µM*	21µM*	33%	-6%
O=C(Nc1ccccc1C(=O)N1CCCC1)C1CC(=O)N(c2ccccc2)C1 (stereo not drawn)	nt	nt	nt	nt	nt	-3%
COC(=O)[C@@H]1Cc2c([nH]c3ccccc23)[C@H]2C[C@@H](NCCCn3ccnc3)C[C@@H](c3cccc(Cl)c3)N21	nt	nt	nt	nt	nt	154%
CC(=O)N[C@H]1C[C@@H](c2nc(-c3ccccc3)no2)N(C)C1	nt	nt	nt	nt	nt	-5%[176 µM]
